Measured values taken from the supplement of paper PMC10811239.

How the values were obtained:
Assay in all cases: bioluminescence (viable cell) signal fold change after vs before treatment, normalised to DMSO (ratio); higher = more tumour cell growth / less inhibition
Conditions in all cases: 10 µM; treatment time 6 days
[1] = tested on: LEGO organoid PT (PTEN-/-; TP53-/-)
Experimental: (§1)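 Luc2-labelled iPSC-derived glioblastoma-like organoids (LEGOs, genotypes PT = PTEN-/-;TP53-/-, PTCC = plus CDKN2A/B-/-, PTN = plus NF1-/-) were treated with 10 uM drug for 6 days (applied every other day) at 37 C. Bioluminescence imaging was done before treatment and 2 days after the last dose. BLI signals were normalised to the DMSO control on the same day and then to the pre-treatment signal (N=3).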

[2] = tested on: LEGO organoid PTCC (PTEN-/-; TP53-/-; CDKN2A-/-; CDKN2B-/-)
Experimental: as §1

[3] = tested on: LEGO organoid PTN (PTEN-/-; TP53-/-; NF1-/-)
Experimental: as §1

Row | SMILES | bioluminescence [1] | bioluminescence [2] | bioluminescence [3]
1 | CS(=O)(=O)CCNCc1ccc(-c2ccc3ncnc(Nc4ccc(OCc5cccc(F)c5)c(Cl)c4)c3c2)o1 [Lapatinib] | 1.62 | 0.878 | 1.93
2 | C[C@H]1C[C@@H]2[C@H]([C@@H](O)C[C@@]3(C)[C@H]2CC[C@]3(O)C(=O)CO)[C@@]2(C)C=CC(=O)C=C12 [Methylprednisolone] | 1.3 | 0.882 | 1.17
3 | OCCN1CCN(CCCN2c3ccccc3Sc3ccc(Cl)cc32)CC1 [Perphenazine] | 0.743 | 0.615 | 1.74
4 | C[C@H]1[C@H](NC(=O)/C(=N\OC(C)(C)C(=O)O)c2csc(N)n2)C(=O)N1S(=O)(=O)O [Aztreonam] | 1.04 | 0.795 | 1.4
5 | Nc1nc(=O)c2c(CCc3ccc(C(=O)N[C@@H](CCC(=O)[O-])C(=O)[O-])cc3)c[nH]c2[nH]1.Nc1nc(=O)c2c(CCc3ccc(C(=O)N[C@@H](CCC(=O)[O-])C(=O)[O-])cc3)c[nH]c2[nH]1.O.O.O.O.O.[Na+].[Na+].[Na+].[Na+] [Pemetrexed Disodium Hydrate] | 1.33 | 0.95 | 1.05
6 | CCCc1nc(C)c2c(=O)[nH]c(-c3cc(S(=O)(=O)N4CCN(CC)CC4)ccc3OCC)nn12 [Vardenafil] | 1.36 | 1.16 | 1.29
7 | Cl.NCC(=O)CCC(=O)O [5-Aminolevulinic acid hydrochloride] | 1.09 | 2.27 | 1.19
8 | Cl.Cl.OCCOCCN1CCN(C(c2ccccc2)c2ccc(Cl)cc2)CC1 (centres undefined) [Hydroxyzine dihydrochloride] | 1.29 | 0.859 | 2.31
